Data taken from PubChem BioAssay AID1159580 (chemical genetic matrix, 2015).
Several values for one entry are separate records, joined by “and”; a condition that tells them apart may be missing. Equal entries are not always repeated. In all, about 5,500 compounds went through this assay and about 2,000 (36%) were called active. Not shown: some 18% with an inconclusive outcome. The list shows a part of the results. Values without a mark were called inactive. Rule as the data show it: active = normalized growth mostly below about 0.91 (no sharp cut-off); inconclusive = no clear call, values can overlap the other calls; inactive = mostly above about 0.92.

Test: chemical genetic growth profiling, strain panel (AID 1159580);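 also: tested at 20 µM; growth read once vehicle control cultures reached saturation at 30 °C; 1 = growth at the plate median or of vehicle wells; lower values mean less growth of the strain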
Conditions: S. cerevisiae deletion strains, growth OD

For Nc1c2ccccc2nc2ccccc12, the normalized growth (locus YAL013W, strain DEP1, active compounds read low) was 0.734 (active), the normalized growth (locus YAL021C, strain ccr4, active compounds read low) was 0.568 (active) and the normalized growth (locus YAL026C, strain drs2, active compounds read low) was 0.675 (active). For the same compound, the normalized growth (locus YAL030W, strain snc1, active compounds read low) was 0.566 (active), the normalized growth (locus YBL061C, strain skt5, active compounds read low) was 0.754 (active) and the normalized growth (locus YBR009C, strain hhf1, active compounds read low) was 0.378 (active). The normalized growth (locus YBR021W, strain FUR4, active compounds read low) was 1.02, the normalized growth (locus YBR023C, strain chs3, active compounds read low) was 0.759 (active) and the normalized growth (locus YBR171W, strain sec66, active compounds read low) was 1.09. The normalized growth (locus YBR229C, strain ROT2, active compounds read low) was 1.01, the normalized growth (locus YBR231C, strain swc5, active compounds read low) was 0.61 (active) and the normalized growth (locus YBR279W, strain paf1, active compounds read low) was 0.55 (active). The normalized growth (locus YCL011C, strain gbp2, active compounds read low) was 0.526 (active), the normalized growth (locus YCL016C, strain dcc1, active compounds read low) was 0.453 (active) and the normalized growth (locus YCL029C, strain bik1, active compounds read low) was 0.412 (active). The normalized growth (locus YCL061C, strain MRC1, active compounds read low) was 0.801 (active), the normalized growth (locus YCL069W, strain vba3, active compounds read low) was 0.732 (active) and the normalized growth (locus YCR088W, strain abp1, active compounds read low) was 0.737 (active). For the same compound, the normalized growth (locus YDL005C, strain med2, active compounds read low) was 0.781 (active), the normalized growth (locus YDL035C, strain GPR1, active compounds read low) was 0.478 (active) and the normalized growth (locus YDL040C, strain nat1, active compounds read low) was 0.838 (active). For the same compound, the normalized growth (locus YDL074C, strain BRE1, active compounds read low) was 0.484 (active), the normalized growth (locus YDL101C, strain DUN1, active compounds read low) was 0.782 (active) and the normalized growth (locus YDL134C, strain PPH21, active compounds read low) was 0.729 (active). For the same compound, the normalized growth (locus YDL185W, strain tfp1, active compounds read low) was 1, the normalized growth (locus YDL192W, strain arf1, active compounds read low) was 0.622 (active) and the normalized growth (locus YDR001C, strain nth1, active compounds read low) was 0.89 (active). The normalized growth (locus YDR069C, strain doa4, active compounds read low) was 0.5 (active), the normalized growth (locus YDR101C, strain arx1, active compounds read low) was 0.483 (active) and the normalized growth (locus YDR137W, strain rgp1, active compounds read low) was 0.983. The normalized growth (locus YDR150W, strain NUM1, active compounds read low) was 0.838 (active), the normalized growth (locus YDR159W, strain sac3, active compounds read low) was 0.875 and the normalized growth (locus YDR162C, strain NBP2, active compounds read low) was 0.698 (active). For the same compound, the normalized growth (locus YDR195W, strain ref2) was 1.23 [resistant] (active), the normalized growth (locus YDR297W, strain sur2, active compounds read low) was 0.662 (active) and the normalized growth (locus YDR318W, strain mcm21, active compounds read low) was 0.565 (active). The normalized growth (locus YDR334W, strain swr1, active compounds read low) was 0.93, the normalized growth (locus YDR335W, strain msn5, active compounds read low) was 0.782 (active) and the normalized growth (locus YDR388W, active compounds read low) was 0.481 (active). The normalized growth (locus YDR392W, strain spt3, active compounds read low) was 0.825, the normalized growth (locus YDR502C, strain sam2, active compounds read low) was 0.513 (active) and the normalized growth (locus YEL003W, strain gim4, active compounds read low) was 0.679 (active). For the same compound, the normalized growth (locus YEL037C, strain rad23, active compounds read low) was 0.57 (active), the normalized growth (locus YEL061C, strain CIN8 (second series), active compounds read low) was 0.885 (active) and the normalized growth (locus YEL061C, strain CIN8, active compounds read low) was 0.793 (active). For the same compound, the normalized growth (locus YER015W, strain faa2, active compounds read low) was 0.693 (active), the normalized growth (locus YER016W, strain bim1, active compounds read low) was 0.69 (active) and the normalized growth (locus YER110C, active compounds read low) was 0.977. The normalized growth (locus YER111C, strain swi4, active compounds read low) was 0.886 (active), the normalized growth (locus YER155C, strain BEM2 (second series), active compounds read low) was 0.913 and the normalized growth (locus YER155C, strain BEM2, active compounds read low) was 1.01. For the same compound, the normalized growth (locus YER167W, strain BCK2, active compounds read low) was 0.614 (active), the normalized growth (locus YFR010W, strain ubp6, active compounds read low) was 0.615 (active) and the normalized growth (locus YGL078C, strain dbp3, active compounds read low) was 0.681 (active). The normalized growth (locus YGL086W, strain mad1, active compounds read low) was 0.595 (active), the normalized growth (locus YGL167C, strain pmr1, active compounds read low) was 1.01 and the normalized growth (locus YGL173C, strain kem1, active compounds read low) was 0.567 (active). The normalized growth (locus YGL227W, strain vid30, active compounds read low) was 0.885 (active), the normalized growth (locus YGL240W, strain doc1, active compounds read low) was 0.914 and the normalized growth (locus YGL248W, strain PDE1, active compounds read low) was 0.671 (active). The normalized growth (locus YGL253W, strain hxk2, active compounds read low) was 0.535 (active), the normalized growth (locus YGR078C, strain PAC10, active compounds read low) was 0.735 (active) and the normalized growth (locus YGR135W, strain pre9, active compounds read low) was 0.709 (active). The normalized growth (locus YGR229C, strain SMI1, active compounds read low) was 0.694 (active), the normalized growth (locus YGR252W, strain gcn5, active compounds read low) was 0.544 (active) and the normalized growth (locus YHR013C, strain ard1, active compounds read low) was 0.557 (active). For the same compound, the normalized growth (locus YHR027C, strain rpn1, active compounds read low) was 0.73 (active), the normalized growth (locus YHR030C, strain SLT2, active compounds read low) was 0.796 (active) and 0.77 (active) and the normalized growth (locus YHR079C, strain IRE1 (second series), active compounds read low) was 0.535 (active). The normalized growth (locus YHR079C, strain IRE1, active compounds read low) was 0.763 (active), the normalized growth (locus YHR094C, strain hxt1, active compounds read low) was 0.801 (active) and the normalized growth (locus YHR129C, strain ARP1, active compounds read low) was 0.808 (active). For the same compound, the normalized growth (locus YHR142W, strain chs7, active compounds read low) was 0.706 (active), the normalized growth (locus YHR200W, strain rpn10, active compounds read low) was 0.674 (active) and the normalized growth (locus YIL066C, strain RNR3, active compounds read low) was 0.737 (active). For the same compound, the normalized growth (locus YIL073C, strain SPO22, active compounds read low) was 0.681, the normalized growth (locus YIL125W, strain kgd1, active compounds read low) was 0.803 (active) and the normalized growth (locus YIR030C, strain dcg1, active compounds read low) was 0.59 (active). The normalized growth (locus YJL092W, strain hpr5, active compounds read low) was 0.659 (active), the normalized growth (locus YJL095W, strain BCK1 (second series), active compounds read low) was 0.684 (active) and the normalized growth (locus YJL095W, strain BCK1, active compounds read low) was 0.563 (active) and 0.76 (active). The normalized growth (locus YJL115W, strain asf1, active compounds read low) was 0.861 (active), the normalized growth (locus YJL129C, strain trk1, active compounds read low) was 1.05 and the normalized growth (locus YJL134W, strain LCB3, active compounds read low) was 1.01. For the same compound, the normalized growth (locus YJL154C, strain vps35, active compounds read low) was 0.993, the normalized growth (locus YJL164C, strain tpk1, active compounds read low) was 0.462 (active) and the normalized growth (locus YJL166W, strain qcr8, active compounds read low) was 0.549 (active). For the same compound, the normalized growth (locus YJL168C, strain set2, active compounds read low) was 0.972, the normalized growth (locus YJL187C, strain SWE1 (second series), active compounds read low) was 0.524 (active) and the normalized growth (locus YJR043C, strain POL32, active compounds read low) was 0.717 (active). The normalized growth (locus YJR066W, strain TOR1, active compounds read low) was 0.744 (active).
